Data on 7 compounds can be found in PubChem BioAssay (NCI).

The panel holds about 83,000 compounds, 20% with a hit somewhere; the sample as a whole holds those more often.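 96-well plates, one dose, 48 hours. Percent growth reported; active if below 10.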 A number with no mark means an inactive call. Calls of active or inactive are those of the source.

Test systems include EKVX NSCLC; SN12C renal; UO-31 renal; TK-10 renal; ACHN renal; CAKI-1 renal; A498 renal; CCRF-CEM leukemia; MOLT-4 leukemia; SR leukemia; RPMI-8226 leukemia; OVCAR-5 ovarian; OVCAR-4 ovarian; SK-OV-3 ovarian; IGROV1 ovarian; OVCAR-3 ovarian; HS 578T breast; NCI/ADR-RES ovarian; OVCAR-8 ovarian.
Experiment in all cases: NCI-60 one-dose screen, 48 h (100 = growth as untreated, 0 = no growth, -100 = all killed)
What all share (conditions): 10 µM unless noted

`Cc1ccc(C(=O)N/N=C/c2cccc(Oc3ccccc3)c2)cn1`: the growth in the assay on EKVX NSCLC is 77.4%; in the assay with SN12C renal it was 68.6%; in the assay with UO-31 renal, 13.9%; in the assay on TK-10 renal it was 83.3%; in the assay with ACHN renal it was 85.9%; in the assay with CAKI-1 renal, 22.9%. The growth is 57.6% in the assay with A498 renal; 82.3% in the assay on CCRF-CEM leukemia; 40% with MOLT-4 leukemia; 48.6% with SR leukemia; 89.5% in the assay on RPMI-8226 leukemia; 93.1% in the assay with OVCAR-5 ovarian. The growth is 86.7% with OVCAR-4 ovarian; 80% with SK-OV-3 ovarian; 24% with IGROV1 ovarian; 35.7% in the assay on OVCAR-3 ovarian; 50.8% in the assay with HS 578T breast; 19.8% in the assay with NCI/ADR-RES ovarian.
In the case of `CN1C(=C2C(=O)OC(C)(C)OC2=O)CCC1C(=O)NCc1ccc(Cl)cc1Cl` (configuration not stated), the growth with SN12C renal was 93.3%; in the assay with UO-31 renal it was 85%; with TK-10 renal, 93.8%; in the assay with ACHN renal it was 97%; in the assay with CAKI-1 renal, 95%; with A498 renal, 59.5%. Also, the growth is 86.4% with CCRF-CEM leukemia; 94.6% with MOLT-4 leukemia; 94.7% in the assay on SR leukemia; 82.9% with RPMI-8226 leukemia; 94.9% in the assay on OVCAR-5 ovarian; 98.2% with OVCAR-4 ovarian. In addition, the growth was 85.8% with SK-OV-3 ovarian; 99.8% with IGROV1 ovarian; 101% in the assay with OVCAR-3 ovarian; 97.5% in the assay on HS 578T breast; 101% with NCI/ADR-RES ovarian.
Regarding `O=c1c2cc(C(F)(F)F)ccc2sc2c(NCCCNCCO)nc3ccccc3c12`, the growth with EKVX NSCLC was 67.3%; in the assay with SN12C renal, 36.1%; in the assay with UO-31 renal it was 23.2%; in the assay on TK-10 renal, -0.0148% (active); in the assay with ACHN renal it was 2.14% (active); in the assay with CAKI-1 renal, -67.2% (active). The growth was 21.8% with A498 renal; -12.5% (active) in the assay with CCRF-CEM leukemia; -50.1% (active) in the assay on MOLT-4 leukemia; -39.4% (active) with SR leukemia; -3.45% (active) in the assay with OVCAR-8 ovarian; 64.8% with OVCAR-5 ovarian. For the same compound, the growth in the assay with OVCAR-4 ovarian was -41.6% (active); in the assay with SK-OV-3 ovarian it was 74.9%; in the assay on IGROV1 ovarian, 15%; with OVCAR-3 ovarian, -73.8% (active); in the assay with HS 578T breast it was -9.58% (active); with NCI/ADR-RES ovarian, 1.68% (active).
Turning to `Nc1nc2ccccc2c2c(=O)c3cc(F)ccc3sc12`, the growth with EKVX NSCLC was 91.5%; with SN12C renal, 101%; in the assay with UO-31 renal, 91.3%; in the assay on TK-10 renal, 110%; with ACHN renal it was 101%; in the assay on CAKI-1 renal it was 107%. The growth was 89.7% with A498 renal; 105% with CCRF-CEM leukemia; 101% in the assay with MOLT-4 leukemia; 101% in the assay with SR leukemia; 106% in the assay with OVCAR-8 ovarian; 102% in the assay on OVCAR-5 ovarian. In addition, the growth in the assay on SK-OV-3 ovarian was 108%; with IGROV1 ovarian it was 103%; with OVCAR-3 ovarian, 113%; with HS 578T breast, 101%; with NCI/ADR-RES ovarian, 97.5%.
As to `CC(C)n1cnc2c(Nc3cccc(Cl)c3)nc(N[C@H]3CCCC[C@@H]3N)nc21`, the growth with SN12C renal was 50.6%; with UO-31 renal it was 31.7%; in the assay with TK-10 renal, 67.4%; in the assay on ACHN renal, 29.9%; with CAKI-1 renal, 49.5%; with A498 renal, 94.9%. Further, the growth was 66.6% in the assay on CCRF-CEM leukemia; 7.51% (active) in the assay with MOLT-4 leukemia; 13.9% in the assay on SR leukemia; 19.8% in the assay with RPMI-8226 leukemia; 50.4% with OVCAR-5 ovarian; 55.4% in the assay on OVCAR-4 ovarian. The growth was 80.6% in the assay with SK-OV-3 ovarian; 29.4% in the assay with IGROV1 ovarian; 61.2% in the assay with OVCAR-3 ovarian; 66.7% in the assay on HS 578T breast; 61.4% in the assay with NCI/ADR-RES ovarian.
Consider `Cc1nc(/N=C(\N)NC(=O)Nc2ccccc2Cl)sc1C`, for which the growth was 48.7% in the assay with EKVX NSCLC; 42.7% in the assay on SN12C renal; 58.1% in the assay with UO-31 renal; 70.7% in the assay on TK-10 renal; 52.3% in the assay on ACHN renal; 30.9% with CAKI-1 renal. For the same compound, the growth with A498 renal is -15.9% (active); with CCRF-CEM leukemia, 16.4%; with MOLT-4 leukemia it was 43.6%; in the assay on RPMI-8226 leukemia it was 8.06% (active); in the assay with OVCAR-8 ovarian, 33.9%; with OVCAR-5 ovarian, 51.3%. The growth in the assay on OVCAR-4 ovarian was 55.1%; in the assay with SK-OV-3 ovarian it was 45.4%; in the assay on IGROV1 ovarian, 42.8%; in the assay with OVCAR-3 ovarian it was 12.1%; in the assay on HS 578T breast, 13.5%; in the assay with NCI/ADR-RES ovarian it was 15.7%.
Consider `COC1=C(C)C(=O)c2c(c(CCCl)c3n2CCC3OC(C)=O)C1=O` (configuration not stated), for which the growth in the assay on EKVX NSCLC was 0.0316% (active); in the assay with SN12C renal it was 3.34% (active); with UO-31 renal, -60.9% (active); in the assay with TK-10 renal, -37.9% (active); in the assay with ACHN renal, -3.88% (active); in the assay on CAKI-1 renal, 0.742% (active). Moreover, the growth with A498 renal was -87.8% (active); in the assay on CCRF-CEM leukemia it was 50.2%; in the assay on MOLT-4 leukemia, 34.4%; in the assay with SR leukemia, 1.94% (active); in the assay with OVCAR-8 ovarian it was 10.2%; with OVCAR-5 ovarian it was 4.93% (active). The growth is 72% with OVCAR-4 ovarian; -21.6% (active) in the assay on SK-OV-3 ovarian; -23.3% (active) in the assay with OVCAR-3 ovarian; -22.9% (active) in the assay on HS 578T breast; 8.95% (active) in the assay on NCI/ADR-RES ovarian.
